Screens from PubChem.
CD40 NFkB inh: CD40 pathway inhibition in BL2 cells; BL2 NF-kB luciferase reporter, CD40L-induced, 4 h; inhibition, % at 10 µM; hit rate 0.94% among 83,000;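 active means mean inhibition of at least 50% with a set share of replicates also reaching that level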
Of the large screens only hits and unclear results are named; the others gave an inactive call; ! = a repeat was not active; [ ] = another dose, or the depositor's remark. The entries come from a sample that favours hits as a whole.

CCCCC(=O)Nc1ccc(Cl)cc1F	none
CCCNC(=O)N1[C@@H](CO)[C@@H](c2ccccc2)[C@@H]1CNC(=O)c1cccc(F)c1	none
O=C1C(=C(I)I)c2ccccc2-c2ccccc21	CD40 NFkB inh 106
Cc1cccc(NC(=O)COc2ccc3c(c2)CCC3)n1	none
O=C(NC1Cc2ccccc2C1)[C@H]1[C@H](CO)[C@H]2Cn3c(ccc(C4=CCCCC4)c3=O)[C@@H]1N2CC1CC1	none
C1=C(CN2CCOCC2)COc2c1cccc2OCC1CNCCO1 (configuration not stated)	none
CC(C)NC(=O)N1C2CN(Cc3ccc(F)cc3)CC1C2c1ccc(Br)cc1 (configuration not stated)	none
C/C=C/c1ccc(C2[C@H]3CNC[C@@H]2N3C(=O)Nc2ccccc2Cl)cc1 (some centres not stated)	none
O=C(Nc1nc2c(s1)CCCC2)Oc1ccccc1	none
COc1ccc(OCc2cccc(C(=O)NN)c2)cc1	CD40 NFkB inh 24.5
C[C@H]1CN(C)C(=O)Cc2cc(N(C)C)ccc2O[C@@H]1CN(C)C	none
Oc1[nH]c2ccccc2c1N=Nc1ccccc1	none
O=C(c1cnccn1)N1CC(=O)N2[C@H](CO)[C@H](c3ccc(-c4cccc(F)c4)cc3)[C@H]2C1	none
CCCC#Cc1ccc([C@@H]2[C@H]3CN(C(=O)c4cccnc4)CC(=O)N3[C@H]2CO)cc1	none
O=C(c1cccc(OCc2ccccc2)c1)N1CCOCC1	none
CC1=CC(C)(C)N=C(Nc2nc(C)c3cc(C)cc(C)c3n2)N1	CD40 NFkB inh 48
COc1ccc(CN=C2NN=C(c3cccc(OC)c3)CS2)cc1	none
CC(S(=O)(=O)c1ccccc1)S(=O)(=O)c1ccccc1	none
O=C(Nc1ccccc1F)N1C[C@@H]2N[C@H](C1)C2c1ccc(/C=C/c2ccccc2)cc1 (some centres not stated)	CD40 NFkB inh 53
CC(C)NC(=O)N(C)C[C@@H]1Oc2c(N)cccc2C(=O)N(C)C[C@@H]1C	none
CNC[C@H]1Oc2ccc(NC(=O)NC(C)C)cc2CC(=O)N(C)C[C@@H]1C	none
N#C[C@H]1[C@H](c2ccccc2-c2ccccc2F)[C@@H](CO)N1C(=O)C1CC1	none
C[C@@H]1CN([C@@H](C)CO)C(=O)c2cccc(NS(=O)(=O)c3cn(C)cn3)c2O[C@@H]1CN(C)S(=O)(=O)c1ccc(Cl)cc1	none
COc1cc2c(cc1OC)C(=O)C(Br)CC2 (configuration not stated)	CD40 NFkB inh 100
Cc1ccccc1S(=O)(=O)N[C@H]1CC[C@H](CCn2cc(Cc3ccccc3)nn2)O[C@H]1CO	none
CC(C)NC(=O)N(C)C[C@@H]1Oc2ccc(N(C)C)cc2C(=O)N(C)C[C@H]1C	none
C[C@@H]1CN(C)C(=O)c2cccc(NS(C)(=O)=O)c2O[C@H]1CN(C)S(C)(=O)=O	none
CCOC(=O)Cn1cnc2c(sc3nc(C)cc(C)c32)c1=O	none
C[C@H](NC(=O)N(C)C[C@@H]1OCc2ccccc2-c2c(n(C)c3ccccc23)C(=O)N([C@H](C)CO)C[C@@H]1C)c1ccccc1	none
C[C@@H]1CN([C@@H](C)CO)C(=O)CCCn2nncc2CO[C@@H]1CN(C)Cc1cccnc1	none
COc1ccc2c3c([nH]c2c1)[C@@H](CO)N(C)CC31CCN(C(=O)c2ccccc2F)CC1	none
O=C(Nc1ccccc1Cl)N1[C@@H]2CNC[C@H]1C2c1ccc(/C=C/c2ccccc2)cc1 (some centres not stated)	CD40 NFkB inh 58!
NC1=CC(=O)C(=O)c2ccccc21	none
Cc1c(C(=O)OC2CCCC2C)[nH]c2c1C(=O)CCC2 (configuration not stated)	none
COc1ccc2c3c(n(C)c2c1)[C@@H](CO)N(C(=O)c1ccc(F)cc1)CC31CN(C(=O)Nc2ccc(F)cc2)C1	none
C[C@@H]1C[C@H](Nc2ccccc2)c2ccccc2N1C(=O)c1cccnc1	CD40 NFkB inh 19.6
O=C(CN1CCC(C(=O)c2ccc3c(c2)OCCO3)CC1)NC1CCCC1	none
CNC[C@@H]1Oc2ccc(N)cc2CC(=O)N(C)C[C@H]1C	none
O=C(C[C@@H]1C[C@H]2c3cc(NC(=O)NC4CCCCC4)ccc3O[C@H]2[C@H](CO)O1)NCC1CC1	none
CC(C)N(Cc1ccccc1)C(=O)COC(=O)c1cnc(Cl)c(Cl)c1	CD40 NFkB inh 61
N#Cc1ccc(-c2ccc(C3[C@@H]4CN(C(=O)c5cccnc5)C[C@H]3N4)cc2)cc1 (some centres not stated)	none
CC(=O)Nc1cccc2c1O[C@@H](CN(C)C(=O)OC(C)(C)C)[C@H](C)CN(C)C2=O	none
N#Cc1cccc(-c2ccc(C3[C@@H]4CN(C(=O)Cc5ccccc5)C[C@H]3N4)cc2)c1 (some centres not stated)	none
COCC(=O)N1C[C@H](C)[C@H](OC)CN(C)C(=O)c2ccc(NC(=O)Nc3cccc(F)c3)cc2OC[C@@H]1C	none
COc1ccc(-c2ccc([C@@H]3[C@H](C#N)N(C(=O)c4cccc(F)c4)[C@H]3CO)cc2)cc1	none
C[C@@H]1CCCCO[C@@H](CN(C)C(=O)Nc2cccc3ccccc23)[C@H](C)CN([C@H](C)CO)C(=O)c2cc(NC(=O)CCC(F)(F)F)ccc2O1	none
C[C@@H]1CN([C@H](C)CO)C(=O)c2c(c3ccccc3n2C)-c2ccccc2CO[C@H]1CN(C)Cc1ccccc1C(F)(F)F	none
COc1ccc(-c2ccc([C@H]3[C@@H](C#N)N(C(=O)c4cccc(F)c4)[C@H]3CO)cc2)cc1	CD40 NFkB inh 57[25 µM]
N#Cc1cccc(-c2ccc([C@@H]3[C@H]4CN(C(=O)Nc5cccc(F)c5)CCCCN4[C@H]3CO)cc2)c1	none
O=S(=O)(Nc1cccc2cccnc12)c1ccc(S(=O)(=O)N2CCCC2)cc1	CD40 NFkB inh 76
CNC[C@@H]1Oc2ncccc2C(=O)N(C)C[C@@H]1C	none
CN(C)C(=O)[C@@H]1N[C@@H]2c3ccc(-c4ccc(F)cc4)c(=O)n3C[C@@H]2[C@H]1CO	none
COc1ccc(C[C@@H]2CCn3nncc3COC[C@H](CC(C)C)NC2=O)cc1	none
CC(=O)Nc1ccc2c(c1)C(=O)N(C)C[C@@H](C)[C@@H](CN(C)C)O2	none
CC(C)NC(=O)N(C)C[C@H]1Oc2ccccc2CC(=O)N(C)C[C@H]1C	none
CC(=O)Nc1nc2nc(-c3ccccc3)cc(-c3ccccc3)n2n1	CD40 NFkB inh 30
Nc1nc2ccccc2n1/N=C/c1ccc2c(c1)OCO2	none
O=C(Nc1ccccc1)N1CCCCN2[C@@H](CO)[C@@H](c3ccc(C#Cc4ccccc4)cc3)[C@@H]2C1	none
Cc1nc(Nc2nc3ccccc3o2)nc(C)c1C(=O)Nc1ccc(F)cc1	none
CCCC(=O)Nc1ccc2c(c1)C(=O)N(C)C[C@@H](OC)[C@H](C)CN(C(=O)c1ccccn1)[C@@H](C)CO2	none
O=S(=O)(/C(=C\c1ccc(C(F)(F)F)cc1)c1nc2ccccc2[nH]1)c1ccccc1	CD40 NFkB inh 60
Cn1cnnc1SCc1ccc(F)c2ccccc12	none
